Parameters in all cases: scale not given: direction of the effect not stated beside the values
The target of experiment [1] is Protein translocase subunit SecA (Escherichia coli (strain K12)) (UniProt P10408). Description: Assay to Identify E. coli SecA ATPase Inhibitors. It counts as functional. As to conditions: 30 µM.
Experiment [2] deals with T1, Ubiquitin-activating enzyme e1, putative (Leishmania donovani (strain BPK282A1)) (UniProt E9BSI1).
T1 sequence (whole entry): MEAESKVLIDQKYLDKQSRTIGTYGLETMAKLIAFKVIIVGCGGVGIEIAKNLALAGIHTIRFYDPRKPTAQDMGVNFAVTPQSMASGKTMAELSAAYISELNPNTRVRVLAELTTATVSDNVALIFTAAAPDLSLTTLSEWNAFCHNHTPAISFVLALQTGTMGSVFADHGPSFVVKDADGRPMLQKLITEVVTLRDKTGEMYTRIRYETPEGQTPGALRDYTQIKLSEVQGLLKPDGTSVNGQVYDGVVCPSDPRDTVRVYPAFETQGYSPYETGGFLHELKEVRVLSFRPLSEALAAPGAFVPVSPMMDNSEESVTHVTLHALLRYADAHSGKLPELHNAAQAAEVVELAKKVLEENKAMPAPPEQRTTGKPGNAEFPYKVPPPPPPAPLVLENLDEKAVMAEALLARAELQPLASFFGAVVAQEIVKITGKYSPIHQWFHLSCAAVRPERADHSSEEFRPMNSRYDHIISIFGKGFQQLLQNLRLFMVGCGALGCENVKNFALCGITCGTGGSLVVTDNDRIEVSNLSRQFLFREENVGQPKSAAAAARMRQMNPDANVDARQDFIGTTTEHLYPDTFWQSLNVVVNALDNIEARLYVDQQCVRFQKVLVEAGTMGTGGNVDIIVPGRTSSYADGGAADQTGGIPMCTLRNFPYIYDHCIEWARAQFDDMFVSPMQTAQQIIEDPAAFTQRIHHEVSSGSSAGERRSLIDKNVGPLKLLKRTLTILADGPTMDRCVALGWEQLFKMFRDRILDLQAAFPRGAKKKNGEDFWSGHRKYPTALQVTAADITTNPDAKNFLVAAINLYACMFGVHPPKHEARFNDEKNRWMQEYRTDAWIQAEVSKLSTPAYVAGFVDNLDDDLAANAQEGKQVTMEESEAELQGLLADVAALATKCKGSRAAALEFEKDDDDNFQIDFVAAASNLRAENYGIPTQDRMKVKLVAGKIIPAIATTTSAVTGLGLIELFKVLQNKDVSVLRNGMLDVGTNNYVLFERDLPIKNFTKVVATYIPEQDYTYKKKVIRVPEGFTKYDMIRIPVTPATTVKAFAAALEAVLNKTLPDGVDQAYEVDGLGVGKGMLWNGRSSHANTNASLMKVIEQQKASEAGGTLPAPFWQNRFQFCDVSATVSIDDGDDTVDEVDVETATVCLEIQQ
Description: Leishmania donovani Ubiquitin Activating Enzyme (LdE1). The following applies: 30 µM. It counts as functional.

The target in experiment [3] is AMP-activated protein kinase, AMPK (Homo sapiens) (UniProt P54646+O43741+P54619+Q9UGJ0+Q9Y478+Q13131+Q9UGI9). The experiment is described as follows: AMP-dependent Kinase enzyme assay. An in vitro enzyme assay that detects ADP turnover that is directly proportional to AMPK activity. This uses naive AMPK that is activated during the assay with MK-8722. As to conditions: 30 µM. The class given is functional.

The target of experiment [4] is Sialic acid-binding Ig-like lectin 9 (Homo sapiens) (UniProt Q9Y336). The experiment is described as follows: Hs-Siglec9 ALPHAscreen SOP 20170721. As to conditions: 10 µM. In general terms: Bead proximity is the source of the signal in Alpha formats.
The test system of experiment [5] is Trypanosoma cruzi. Description: Trypanosoma cruzi phosphomannomutase and mannose-1-phosphate guanylyltransferase assay. The class given is functional. The following applies: 10 µM.
Experiment [6] deals with T2, Arginase-2, mitochondrial (Homo sapiens) (UniProt P78540).
T2 sequence (whole entry): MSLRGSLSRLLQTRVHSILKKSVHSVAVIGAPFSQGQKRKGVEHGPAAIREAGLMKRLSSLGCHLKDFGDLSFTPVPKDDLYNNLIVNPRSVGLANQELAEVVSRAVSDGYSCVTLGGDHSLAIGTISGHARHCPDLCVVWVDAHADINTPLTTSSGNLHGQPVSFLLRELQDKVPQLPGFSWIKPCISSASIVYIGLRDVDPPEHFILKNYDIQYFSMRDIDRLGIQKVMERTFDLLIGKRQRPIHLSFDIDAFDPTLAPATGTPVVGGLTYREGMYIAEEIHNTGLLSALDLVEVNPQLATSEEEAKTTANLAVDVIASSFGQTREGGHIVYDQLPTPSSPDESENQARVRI
Description: in vitro enzyme assay to detect the production of urea directly proportional to the activity of Arginase II. Further: in the data most compounds retested in dose-response had high values. The class given is functional. The following applies: 33.3 µM.

Experiment [7] concerns the target T3, Proteasome subunit beta (Trypanosoma cruzi) (UniProt O96673).
T3 sequence (whole entry): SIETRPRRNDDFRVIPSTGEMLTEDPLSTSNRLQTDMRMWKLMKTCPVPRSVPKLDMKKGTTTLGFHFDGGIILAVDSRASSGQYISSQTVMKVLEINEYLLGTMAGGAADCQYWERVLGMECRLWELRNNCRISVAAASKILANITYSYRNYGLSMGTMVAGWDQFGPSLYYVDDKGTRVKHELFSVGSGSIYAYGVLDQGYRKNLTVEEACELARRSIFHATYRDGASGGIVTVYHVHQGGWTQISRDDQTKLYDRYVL
Description: Trypanosoma cruzi proteasome chymotrypsin-like activity (TcProtChymo) assay. Further: in the data most compounds retested in dose-response had high values. It counts as functional. As to conditions: 9.37 µM.

For experiment [8], the species on record is Homo sapiens. The experiment is described as follows: To identify inhibition of the IFN signalling (Jak-Stat) pathway via expression of an eGFP reporter gene under the control of an IFN-stimulated response element (ISRE) containing MxA promoter. It counts as functional. As to conditions: 30 µM. On the technique in general: A reporter such as luciferase makes a cellular process visible.

Experiment [9] deals with T4, Tyrosyl-tRNA synthetase, putative (Trypanosoma cruzi (strain CL Brener)) (UniProt Q4DSP6).
T4 sequence (whole entry): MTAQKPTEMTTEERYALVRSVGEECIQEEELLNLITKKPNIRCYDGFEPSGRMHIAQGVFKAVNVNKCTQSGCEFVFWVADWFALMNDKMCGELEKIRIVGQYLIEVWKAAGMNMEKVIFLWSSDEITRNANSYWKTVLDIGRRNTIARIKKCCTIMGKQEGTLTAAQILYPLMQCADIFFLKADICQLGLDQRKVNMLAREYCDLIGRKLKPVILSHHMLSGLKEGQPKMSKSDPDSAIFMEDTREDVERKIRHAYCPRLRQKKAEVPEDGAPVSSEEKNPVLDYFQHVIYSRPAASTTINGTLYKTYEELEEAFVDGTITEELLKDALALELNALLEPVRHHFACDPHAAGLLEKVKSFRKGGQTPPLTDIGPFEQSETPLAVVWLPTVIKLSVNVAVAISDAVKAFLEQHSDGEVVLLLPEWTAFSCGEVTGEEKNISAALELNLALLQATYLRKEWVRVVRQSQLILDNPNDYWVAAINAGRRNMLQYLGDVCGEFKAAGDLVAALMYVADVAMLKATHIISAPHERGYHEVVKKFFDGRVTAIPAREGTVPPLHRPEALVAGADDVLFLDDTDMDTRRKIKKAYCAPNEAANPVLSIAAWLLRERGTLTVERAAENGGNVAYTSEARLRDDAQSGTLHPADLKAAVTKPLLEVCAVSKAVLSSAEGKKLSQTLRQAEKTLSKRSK
The experiment is described as follows: Trypanosoma cruzi tyrosyl tRNA synthetase (TcYRS) _High Tyrosine SOP. Further: in the data most compounds retested in dose-response had high values. The class given is functional. The following applies: 30 µM.

In experiment [10] the target is T4, Tyrosyl-tRNA synthetase, putative (Trypanosoma cruzi (strain CL Brener)). Description: Trypanosoma cruzi tyrosyl tRNA synthetase (TcYRS) SOP. The class given is functional. The following applies: 30 µM.
The target in experiment [11] is Chromo domain-containing protein 1 (Saccharomyces cerevisiae (strain ATCC 204508 / S288c) (Baker's yeast)) (UniProt P32657). The experiment is described as follows: ScCHD-1 Enzyme Inhibition Assay. Further: in the data most compounds retested in dose-response had high values. The following applies: 30 µM. It counts as functional.

For some of these results: Measured potencies and affinities stand elsewhere.

Chain of Sialic acid-binding Ig-like lectin 9 (Homo sapiens) (Q9Y336 whole entry): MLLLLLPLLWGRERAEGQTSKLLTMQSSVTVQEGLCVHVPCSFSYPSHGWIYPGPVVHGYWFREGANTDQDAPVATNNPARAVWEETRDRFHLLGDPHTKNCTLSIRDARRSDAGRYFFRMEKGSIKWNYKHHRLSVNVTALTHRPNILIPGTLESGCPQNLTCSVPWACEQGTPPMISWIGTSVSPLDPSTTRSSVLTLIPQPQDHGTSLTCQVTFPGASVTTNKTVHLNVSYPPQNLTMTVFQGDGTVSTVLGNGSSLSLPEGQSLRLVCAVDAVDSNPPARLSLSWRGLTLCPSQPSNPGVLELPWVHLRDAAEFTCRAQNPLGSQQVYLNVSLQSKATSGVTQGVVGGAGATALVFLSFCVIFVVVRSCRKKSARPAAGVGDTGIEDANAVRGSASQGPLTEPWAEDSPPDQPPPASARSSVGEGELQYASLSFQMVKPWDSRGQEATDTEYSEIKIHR
Chain of Chromo domain-containing protein 1 (Saccharomyces cerevisiae (strain ATCC 204508 / S288c) (Baker's yeast)) (P32657 whole entry, the tested form may be a part): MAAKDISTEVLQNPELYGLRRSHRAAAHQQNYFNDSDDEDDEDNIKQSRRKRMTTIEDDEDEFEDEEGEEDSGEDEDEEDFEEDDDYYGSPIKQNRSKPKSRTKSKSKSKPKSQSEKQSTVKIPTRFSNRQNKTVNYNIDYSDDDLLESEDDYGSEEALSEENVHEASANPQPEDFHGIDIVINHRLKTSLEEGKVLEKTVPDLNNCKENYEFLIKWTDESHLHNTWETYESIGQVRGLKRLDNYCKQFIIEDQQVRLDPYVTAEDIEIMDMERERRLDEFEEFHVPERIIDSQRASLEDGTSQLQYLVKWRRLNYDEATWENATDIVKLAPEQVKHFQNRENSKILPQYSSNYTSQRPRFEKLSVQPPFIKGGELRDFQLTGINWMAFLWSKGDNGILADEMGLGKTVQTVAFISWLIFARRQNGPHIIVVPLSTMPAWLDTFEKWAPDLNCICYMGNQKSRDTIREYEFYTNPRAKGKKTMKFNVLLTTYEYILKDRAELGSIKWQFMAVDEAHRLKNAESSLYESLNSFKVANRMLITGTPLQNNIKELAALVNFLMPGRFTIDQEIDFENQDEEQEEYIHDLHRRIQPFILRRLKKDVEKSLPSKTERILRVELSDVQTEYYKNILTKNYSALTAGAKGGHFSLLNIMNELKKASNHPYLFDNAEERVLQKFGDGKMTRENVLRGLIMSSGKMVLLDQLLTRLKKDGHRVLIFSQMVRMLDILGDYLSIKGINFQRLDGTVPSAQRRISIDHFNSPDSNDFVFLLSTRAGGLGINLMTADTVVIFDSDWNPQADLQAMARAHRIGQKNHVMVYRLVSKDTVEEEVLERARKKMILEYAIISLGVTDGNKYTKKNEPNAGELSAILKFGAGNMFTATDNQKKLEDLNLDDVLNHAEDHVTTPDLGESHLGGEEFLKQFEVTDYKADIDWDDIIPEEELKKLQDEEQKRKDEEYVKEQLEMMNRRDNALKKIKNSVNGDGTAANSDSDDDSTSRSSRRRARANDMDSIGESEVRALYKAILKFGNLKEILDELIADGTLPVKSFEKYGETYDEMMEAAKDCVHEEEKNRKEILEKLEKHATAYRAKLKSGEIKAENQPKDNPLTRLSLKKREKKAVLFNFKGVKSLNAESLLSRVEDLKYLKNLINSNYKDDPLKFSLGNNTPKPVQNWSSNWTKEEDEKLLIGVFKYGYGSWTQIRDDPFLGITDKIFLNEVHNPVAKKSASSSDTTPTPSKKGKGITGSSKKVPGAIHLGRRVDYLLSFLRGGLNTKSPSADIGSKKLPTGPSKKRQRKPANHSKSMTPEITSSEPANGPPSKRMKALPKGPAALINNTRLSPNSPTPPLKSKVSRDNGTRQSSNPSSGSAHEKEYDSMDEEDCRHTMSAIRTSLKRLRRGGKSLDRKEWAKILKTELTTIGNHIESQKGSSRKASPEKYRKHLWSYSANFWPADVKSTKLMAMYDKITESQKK
Chain of Protein translocase subunit SecA (Escherichia coli (strain K12)) (P10408 whole entry): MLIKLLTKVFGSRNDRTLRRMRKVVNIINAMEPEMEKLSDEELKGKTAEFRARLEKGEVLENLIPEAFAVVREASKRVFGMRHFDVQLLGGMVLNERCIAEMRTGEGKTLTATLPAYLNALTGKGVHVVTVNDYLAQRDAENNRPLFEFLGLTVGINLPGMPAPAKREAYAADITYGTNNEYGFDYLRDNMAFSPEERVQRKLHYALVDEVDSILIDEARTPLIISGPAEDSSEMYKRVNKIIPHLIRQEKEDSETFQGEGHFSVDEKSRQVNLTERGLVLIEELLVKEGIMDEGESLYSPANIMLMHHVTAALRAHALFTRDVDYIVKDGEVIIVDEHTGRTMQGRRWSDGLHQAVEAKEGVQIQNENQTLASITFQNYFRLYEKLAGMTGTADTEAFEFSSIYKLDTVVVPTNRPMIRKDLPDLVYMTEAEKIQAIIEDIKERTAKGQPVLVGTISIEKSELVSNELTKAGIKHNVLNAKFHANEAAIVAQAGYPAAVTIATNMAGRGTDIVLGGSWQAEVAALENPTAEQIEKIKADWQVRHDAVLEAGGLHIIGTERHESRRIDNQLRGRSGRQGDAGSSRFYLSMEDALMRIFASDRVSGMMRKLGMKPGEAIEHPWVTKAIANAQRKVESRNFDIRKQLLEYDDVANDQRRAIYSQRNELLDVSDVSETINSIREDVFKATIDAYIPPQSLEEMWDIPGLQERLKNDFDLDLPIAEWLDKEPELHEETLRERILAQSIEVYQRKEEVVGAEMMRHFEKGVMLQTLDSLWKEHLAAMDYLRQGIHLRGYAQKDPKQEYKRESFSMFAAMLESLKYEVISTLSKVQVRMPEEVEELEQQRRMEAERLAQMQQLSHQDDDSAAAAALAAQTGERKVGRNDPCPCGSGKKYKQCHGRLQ

For the compound `Cc1csc(NC(=O)CN2CCC(c3ccnn3CCO)CC2)n1`, the Percent Effect in experiment [1] was -4.67%; in [2], 25.3%; in experiment [3], -7.88%; in experiment [4], -3.79%; in experiment [5] it was 4.06%; in experiment [6], 0%. Also, the Percent Effect in experiment [7] was 9.42%; in experiment [8] it was 47.6%; in [9], 8.37%; in experiment [10], 26.6%; in experiment [11], -7.33%.

Regarding `Cc1cnn(CC2CCCN2Cc2cc(=O)n3ccccc3n2)c1` (stereo unspecified), the Percent Effect was -4.27% in experiment [1]; -2.7% in experiment [2]; -0.318% in [3]; -1.03% in [4]; 2.05% in experiment [5]; 2.73% in experiment [6]. Also, the Percent Effect in experiment [7] was 16.7%; in experiment [8], -16.2%; in experiment [9], 7.53%; in experiment [10], 8.64%; in experiment [11] it was -4.06%.

Turning to `CC(Oc1ccccc1C(F)(F)F)C(=O)NCC(N)=O` (stereo unspecified), the Percent Effect in experiment [1] is -4.95%; in experiment [2] it was 5.41%; in experiment [3], 0.686%; in experiment [4] it was -2.42%; in experiment [5], 4.3%; in [6] it was -1.67%. The Percent Effect in [7] is 12.9%; in [8], -26.2%; in experiment [9], 12.9%; in [10], 15.8%; in [11] it was 2.04%.

For the compound `COc1c(C2CCCN2CC(=O)Nc2nc(C)cs2)c(C)nn1C` (stereo unspecified), the Percent Effect in [1] is -0.196%; in experiment [2] it was -5.41%; in experiment [3], -8.37%; in [4], 10.3%; in [5], 4.74%; in [6], 1.29%. Besides, the Percent Effect in experiment [7] is 5.03%; in [8] it was 5.63%; in experiment [9], 4.95%; in [10], 6.1%; in [11] it was 0.0954%.

In the case of `c1ccc(-c2nc(CNC3CCc4ncnn4C3)co2)cc1` (stereo unspecified), the Percent Effect in [1] was -6.67%; in experiment [2] it was 20.8%; in experiment [3] it was -3.92%; in experiment [4], 12.6%; in [5], 7.68%; in experiment [6], -3.92%. Also, the Percent Effect was 3.21% in [7]; 9.63% in experiment [8]; 8.74% in [9]; 19.5% in experiment [10]; -7.68% in experiment [11].

For `O=C(NCCCN1CCCC1)c1n[nH]c(=O)c2ccccc12`, the Percent Effect is -2.88% in [1]; 20.8% in experiment [2]; 0.621% in experiment [3]; -1.51% in [4]; -10.7% in experiment [5]; 2.13% in experiment [6]. The Percent Effect was 5.74% in experiment [7]; 11.3% in [8]; 6.8% in experiment [9]; 12.2% in experiment [10]; -6.65% in [11].

Take `O=S1(=O)c2ccccc2C2(CCN(Cc3ccccc3)C2)N1CC1CC1` (stereo unspecified): the Percent Effect in experiment [1] is -1.03%; in experiment [2], 0%; in [3], 12.2%; in [4], 4.58%; in experiment [5], 1.18%; in experiment [6], 2.1%. Besides, the Percent Effect in [7] is -0.264%; in experiment [8], 32.1%; in experiment [9], 3.19%; in experiment [10], 3.85%; in [11] it was 2.59%.

For `CC(NC(=O)CNCCn1cccn1)c1ccc2c(c1)CCCC2` (stereo unspecified), the Percent Effect in experiment [1] is -8.2%; in [2] it was 13%; in [3], -1.74%; in [4] it was 15.8%; in [5] it was 3.37%; in experiment [6], -6.41%. For the same compound, the Percent Effect in [7] was 9.46%; in experiment [8], -3.61%; in experiment [9], 12.6%; in experiment [10] it was 26.8%; in experiment [11] it was -9.3%.

Regarding `N#Cc1ccc(CN2CCC(c3ccnn3CCO)CC2)cc1`, the Percent Effect in experiment [1] was -4.87%; in experiment [2], 10.5%; in [3] it was -3.54%; in experiment [4], 2.96%; in experiment [5], 0.654%; in experiment [6], -1.8%. Besides, the Percent Effect in experiment [7] was -4.48%; in [8] it was 3.68%; in experiment [9], 7.39%; in [10], 23.5%; in experiment [11], -1.9%.

Take `COCCC(=O)N1CC[C@@H]2O[C@@H](C)C[C@H]2C1`: the Percent Effect was -6.08% in [1]; 8% in experiment [2]; 0.716% in experiment [3]; 0.473% in [4]; 2.36% in experiment [5]; -3.96% in experiment [6]. Moreover, the Percent Effect is 6.61% in experiment [7]; 15.7% in experiment [8]; 6.38% in [9]; 11.5% in experiment [10]; -7.49% in [11].

For `CN1CCCC1CNC(=O)CCCOc1ccc(F)cc1` (stereo unspecified), the Percent Effect in experiment [1] is -1.24%; in [2], 0%; in [3] it was 7.48%; in [4], 11.7%; in [5], 4.7%; in [6] it was -3.83%. Also, the Percent Effect in experiment [7] was 0.835%; in experiment [8] it was -4.13%; in experiment [9], 4.41%; in [10], 7.32%; in experiment [11] it was -3.92%.

Source of the values: ChEMBL document CHEMBL3988442, “University of Dundee, Small-Polar-MMV Screening Library” (2021).
